Experimental data taken from PubChem BioAssay AID1159580 (chemical genetic matrix, 2015).
Hit rate of the full screen: of about 5,500 compounds, about 2,000 (36%) were called active. Inconclusive results (about 18%) are left out. Rule as the data show it: active = normalized growth mostly below about 0.91 (no sharp cut-off); inconclusive = no clear call, values can overlap the other calls; inactive = mostly above about 0.92. The list shows a part of the results.

Assay: chemical genetic growth profiling, strain panel (AID 1159580);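 also: tested at 20 µM; growth read once vehicle control cultures reached saturation at 30 °C; 1 = growth at the plate median or of vehicle wells; lower values mean less growth of the strain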
Details: growth OD
[1] = S. cerevisiae deletion strains, locus YAL013W, strain DEP1, hits give low values
[2] = S. cerevisiae deletion strains, locus YDR150W, strain NUM1, hits give low values
[3] = S. cerevisiae deletion strains, locus YGR229C, strain SMI1, hits give low values
[4] = S. cerevisiae deletion strains, locus YNL153C, strain GIM3, hits give low values
[5] = S. cerevisiae deletion strains, locus YNL322C, strain KRE1, hits give low values
[6] = S. cerevisiae deletion strains, locus YBR229C, strain ROT2, hits give low values
[7] = S. cerevisiae deletion strains, locus YDL101C, strain DUN1, hits give low values
[8] = S. cerevisiae deletion strains, locus YEL061C, strain CIN8, hits give low values
[9] = S. cerevisiae deletion strains, locus YGR078C, strain PAC10, hits give low values
[10] = S. cerevisiae deletion strains, locus YHR030C, strain SLT2, hits give low values
[11] = S. cerevisiae deletion strains, locus YHR087W, strain rtc3, hits give low values
[12] = S. cerevisiae deletion strains, locus YJR043C, strain POL32, hits give low values
[13] = S. cerevisiae deletion strains, locus YJR075W, strain HOC1, hits give low values
[14] = S. cerevisiae deletion strains, locus YKL190W, strain CNB1, hits give low values
[15] = S. cerevisiae deletion strains, locus YLR039C, strain RIC1, hits give low values
[16] = S. cerevisiae deletion strains, locus YLR058C, strain SHM2 (second series), hits give low values
[17] = S. cerevisiae deletion strains, locus YLR085C, strain ARP6, hits give low values
[18] = S. cerevisiae deletion strains, locus YLR262C, strain YPT6, hits give low values
[19] = S. cerevisiae deletion strains, locus YML094W, strain GIM5, hits give low values
[20] = S. cerevisiae deletion strains, locus YMR219W, strain ESC1, hits give low values
[21] = S. cerevisiae deletion strains, locus YMR263W, strain SAP30, hits give low values
[22] = S. cerevisiae deletion strains, locus YNL128W, strain TEP1, hits give low values
[23] = S. cerevisiae deletion strains, locus YNL298W, strain CLA4 (second series), hits give low values
[24] = S. cerevisiae deletion strains, locus YNR030W, strain Alg12, hits give low values
[25] = S. cerevisiae deletion strains, locus YPL055C, strain LGE1, hits give low values
[26] = S. cerevisiae deletion strains, locus YPL241C, strain CIN2, hits give low values
[27] = S. cerevisiae deletion strains, locus YPR135W, strain CTF4, hits give low values
[28] = S. cerevisiae strains, strain wild type, hits give low values
[29] = S. cerevisiae deletion strains, locus YMR307W, strain GAS1, hits give low values

Measured: normalized growth

Clc1ccc(N2CC3CCC(C2)N3)nn1
inactive: [1] 1.04 | S. cerevisiae deletion strains, locus YAL040C, strain CLN3, hits give low values 1.01 | S. cerevisiae deletion strains, locus YCL061C, strain MRC1 (second series), hits give low values 1.01 | [2] 1 | S. cerevisiae deletion strains, locus YDR363W, strain ESC2, hits give low values 1.01 | S. cerevisiae deletion strains, locus YER002W, strain NOP16, hits give low values 1 | [3] 1.03 | [4] 1.01 | S. cerevisiae deletion strains, locus YNL175C, strain NOP13, hits give low values 0.995 | S. cerevisiae deletion strains, locus YNL197C, strain WHI3, hits give low values 1 | S. cerevisiae deletion strains, locus YNL224C, strain SQS1, hits give low values 1 | [5] 1.04 | S. cerevisiae deletion strains, locus YOR083W, strain WHI5 (second series), hits give low values 0.959

NC(=S)N/N=C\c1cccs1
inactive: [1] 0.984 | [6] 0.96 | [7] 0.979 | [2] 0.962 | [8] 0.945 | [9] 0.98 | [3] 1.01 | [10] 0.992 | [11] 1.02 | [12] 0.973 | [14] 1 | [15] 1.11 | [16] 1 | [18] 1.08 | [19] 0.92 | [21] 0.997 | [22] 1 | [23] 0.955 | [5] 1.02 | [25] 0.915 | [26] 1.06 | [27] 1.02 | [28] 1
active: [13] 0.829 | [17] 0.562 | [20] 0.873 | [4] 0.898 | [24] 0.737

CCOC(=O)N/N=C\c1cccs1
inactive: [1] 0.995 | [6] 1 | [7] 0.982 | [2] 0.996 | [8] 1 | [9] 1 | [10] 1.05 | [11] 0.992 | [12] 0.984 | [13] 0.972 | [14] 1.01 | [15] 1.07 | [16] 1.02 | [17] 1.01 | [18] 1.05 | [19] 0.996 | [20] 1 | [21] 0.997 | [29] 1.02 | [22] 1 | [4] 0.996 | [23] 1.03 | [5] 1.01 | [24] 1 | [25] 1.01 | [26] 0.993 | [27] 0.948 | [28] 1.01

O=C(N/N=C\c1cccs1)c1ccccc1CO
inactive: [1] 0.998 | [6] 1.01 | [7] 0.997 | S. cerevisiae deletion strains, locus YDL134C, strain PPH21, hits give low values 1 | [2] 1 | [8] 0.994 | [9] 0.994 | [3] 1 | [10] 1 | [11] 1 | S. cerevisiae deletion strains, locus YJL187C, strain SWE1, hits give low values 0.989 | [12] 0.999 | [13] 0.995 | [15] 0.999 | [16] 1.01 | [17] 0.996 | [18] 1.04 | [19] 0.986 | [20] 1 | [21] 0.997 | [29] 1 | [22] 1.01 | [4] 0.99 | [23] 1 | [5] 0.996 | [24] 1.01 | S. cerevisiae deletion strains, locus YOL006C, strain TOP1, hits give low values 0.994 | [25] 1.01 | [26] 0.992 | [27] 1.04

NC(=S)N/N=C\c1ccccc1
inactive: [1] 0.991 | [6] 1.02 | [7] 0.987 | [2] 0.963 | [9] 1.02 | [10] 0.823 | [11] 1.06 | [12] 1 | [13] 1.04 | [14] 0.973 | [15] 1.13 | [16] 1.01 | [18] 1.08 | [19] 0.872 | [20] 1 | [21] 0.982 | [4] 0.971 | [5] 1.03 | [24] 0.925 | [25] 0.872 | [26] 0.983 | [27] 0.886 | [28] 0.974
active: [8] 0.902 | [17] 0.301 | [29] 0.579 | [23] 0.836

O=[N+]([O-])c1ccccc1CS(=O)(=O)c1nc2ccccc2s1
inactive: S. cerevisiae deletion strains, locus YDL214C, strain PRR2, hits give low values 0.884 | S. cerevisiae deletion strains, locus YDR477W, strain SNF1, hits give low values 0.728 | S. cerevisiae deletion strains, locus YER123W, strain YCK3, hits give low values 0.821 | S. cerevisiae deletion strains, locus YER133W, strain GLC7, hits give low values 0.773 | S. cerevisiae deletion strains, locus YFR003C, strain YPI1, hits give low values 0.904 | S. cerevisiae deletion strains, locus YFR019W, strain FAB1, hits give low values 0.933 | S. cerevisiae deletion strains, locus YGR040W, strain KSS1, hits give low values 0.791 | S. cerevisiae deletion strains, locus YGR052W, strain FMP48, hits give low values 0.835 | S. cerevisiae deletion strains, locus YGR092W, strain DBF2, hits give low values 0.537 | S. cerevisiae deletion strains, locus YHR079C, strain IRE1, hits give low values 0.946 | S. cerevisiae deletion strains, locus YHR082C, strain KSP1, hits give low values 0.949 | S. cerevisiae deletion strains, locus YHR205W, strain SCH9, hits give low values 0.933 | S. cerevisiae deletion strains, locus YIL147C, strain SLN1, hits give low values 0.894 | S. cerevisiae deletion strains, locus YJL095W, strain BCK1, hits give low values 0.616 | S. cerevisiae deletion strains, locus YJL128C, strain PBS2, hits give low values 0.953 | S. cerevisiae deletion strains, locus YJL157C, strain FAR1, hits give low values 0.867 | S. cerevisiae deletion strains, locus YJR066W, strain TOR1 (second series), hits give low values 0.832 | S. cerevisiae deletion strains, locus YJR066W, strain TOR1, hits give low values 0.753 | S. cerevisiae deletion strains, locus YKL067W, strain YNK1, hits give low values 0.921 | S. cerevisiae deletion strains, locus YKL101W, strain HSL1, hits give low values 0.902 | S. cerevisiae deletion strains, locus YLR113W, strain HOG1, hits give low values 0.887 | S. cerevisiae deletion strains, locus YLR133W, strain CKI1, hits give low values 0.916 | S. cerevisiae deletion strains, locus YML070W, strain DAK1, hits give low values 0.881 | S. cerevisiae deletion strains, locus YMR001C, strain CDC5, hits give low values 0.891 | S. cerevisiae deletion strains, locus YMR205C, strain PFK2 (second series), hits give low values 0.91 | S. cerevisiae deletion strains, locus YNL020C, strain ARK1, hits give low values 0.918 | S. cerevisiae deletion strains, locus YNL183C, strain NPR1, hits give low values 0.871 | S. cerevisiae deletion strains, locus YNL307C, strain MCK1 (second series), hits give low values 0.655 | S. cerevisiae deletion strains, locus YOL136C, strain PFK27, hits give low values 0.843 | S. cerevisiae deletion strains, locus YOR061W, strain CKA2, hits give low values 0.908 | S. cerevisiae deletion strains, locus YOR119C, strain RIO1, hits give low values 0.734 | S. cerevisiae deletion strains, locus YOR231W, strain MKK1, hits give low values 0.91 | S. cerevisiae deletion strains, locus YPL031C, strain PHO85, hits give low values 0.704 | S. cerevisiae deletion strains, locus YPL153C, strain RAD53, hits give low values 0.764 | S. cerevisiae deletion strains, locus YPL204W, strain HRR25, hits give low values 0.678 | S. cerevisiae deletion strains, locus YPL256C, strain CLN2, hits give low values 1.08 | S. cerevisiae deletion strains, locus YPR106W, strain ISR1, hits give low values 0.966 | S. cerevisiae deletion strains, locus YPR111W, strain DBF20, hits give low values 0.952 | S. cerevisiae deletion strains, strain NNK1, hits give low values 0.93
active: S. cerevisiae deletion strains, locus YAR019C, strain CDC15, hits give low values 0.862 | S. cerevisiae deletion strains, locus YBL105C, strain PKC1, hits give low values 0.895 | S. cerevisiae deletion strains, locus YBR135W, strain CKS1, hits give low values 0.89 | S. cerevisiae deletion strains, locus YBR136W, strain MEC1, hits give low values 0.883 | S. cerevisiae deletion strains, locus YBR160W, strain CDC28, hits give low values 0.886 | S. cerevisiae deletion strains, locus YDL017W, strain CDC7, hits give low values 0.894 | S. cerevisiae deletion strains, locus YDL028C, strain MPS1, hits give low values 0.892 | [7] 0.889 | S. cerevisiae deletion strains, locus YDL108W, strain KIN28, hits give low values 0.889 | S. cerevisiae deletion strains, locus YDL132W, strain cdc53, hits give low values 0.828 | S. cerevisiae deletion strains, locus YDR052C, strain DBF4, hits give low values 0.87 | S. cerevisiae deletion strains, locus YDR054C, strain cdc34, hits give low values 0.855 | S. cerevisiae deletion strains, locus YDR226W, strain ADK1, hits give low values 0.878 | S. cerevisiae deletion strains, locus YFL009W, strain cdc4, hits give low values 0.855 | S. cerevisiae deletion strains, locus YFL029C, strain CAK1, hits give low values 0.849 | S. cerevisiae deletion strains, locus YFR028C, strain CDC14, hits give low values 0.863 | [10] 0.671 | S. cerevisiae deletion strains, locus YJR016C, strain ILV3, hits give low values 0.871 | S. cerevisiae deletion strains, locus YKL048C, strain ELM1, hits give low values 0.755 | S. cerevisiae deletion strains, locus YKL193C, strain SDS22, hits give low values 0.864 | S. cerevisiae deletion strains, locus YKL203C, strain TOR2, hits give low values 0.711 | S. cerevisiae deletion strains, locus YLR403W, strain SFP1, hits give low values 0.503 | S. cerevisiae deletion strains, locus YMR277W, strain FCP1, hits give low values 0.852 | S. cerevisiae deletion strains, locus YNL006W, strain LST8, hits give low values 0.894 | S. cerevisiae deletion strains, locus YNL161W, strain CBK1, hits give low values 0.885 | S. cerevisiae deletion strains, locus YNL207W, strain RIO2, hits give low values 0.852 | S. cerevisiae deletion strains, locus YNL222W, strain SSU72, hits give low values 0.886 | S. cerevisiae deletion strains, locus YOL078W, strain AVO1, hits give low values 0.834 | S. cerevisiae deletion strains, locus YOR329C, strain SCD5, hits give low values 0.896 | S. cerevisiae deletion strains, locus YPL209C, strain IPL1, hits give low values 0.882 | S. cerevisiae deletion strains, locus YPR025C, strain CCL1, hits give low values 0.892 | S. cerevisiae deletion strains, strain TSCII, hits give low values 0.848
